Screen size: about 370,000 compounds; about 2,600 (0.7%) were called active. Many of the other results were omitted from the sample, so actives are more common in it than they were. Unmarked numbers belong to inactive results.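 How the source made its calls: active means inhibition above a cutoff: mean of compounds within the control limits plus 3 SD of those (cut at about 17% in these data); inactive means the rest.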
These molecules were tested against Sialate O-acetylesterase (Homo sapiens) (UniProt Q9HAT2) (assay: blockers of sialate O-acetylesterase activity-probe labeling – biochemical, fluorescence polarization, FP-Rh probe, 1536-well HTS, primary screen (AID 1053197;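 further: 0% = plate median of compound wells and 100% = probe without SIAE protein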)). Conditions: SIAE FP-Rh probe binding, at 9.66 µM, stronger effect = higher value.
Sialate O-acetylesterase (Homo sapiens), sequence (Q9HAT2 whole entry, looked up): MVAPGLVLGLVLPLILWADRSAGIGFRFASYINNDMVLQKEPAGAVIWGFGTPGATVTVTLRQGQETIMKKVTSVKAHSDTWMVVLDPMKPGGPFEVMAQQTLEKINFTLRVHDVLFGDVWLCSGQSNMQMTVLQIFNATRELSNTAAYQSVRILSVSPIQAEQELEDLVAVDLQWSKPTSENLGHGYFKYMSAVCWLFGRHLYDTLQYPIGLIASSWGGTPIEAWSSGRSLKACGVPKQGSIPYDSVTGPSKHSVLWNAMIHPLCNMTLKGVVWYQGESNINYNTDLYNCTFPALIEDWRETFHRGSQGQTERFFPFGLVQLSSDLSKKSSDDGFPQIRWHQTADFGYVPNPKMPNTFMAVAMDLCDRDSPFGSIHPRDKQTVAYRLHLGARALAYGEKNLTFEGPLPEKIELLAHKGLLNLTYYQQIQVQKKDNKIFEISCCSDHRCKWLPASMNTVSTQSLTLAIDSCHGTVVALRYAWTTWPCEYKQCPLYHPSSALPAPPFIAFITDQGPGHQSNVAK
Molecule `CSc1ccc(C=Nn2c(-c3ccc(F)cc3)n[nH]c2=S)cc1` has an inhibition of 2.39%.
`CCCCn1c(=S)[nH]c2cc(S(=O)(=O)N3CCCCC3)ccc21` showed an inhibition of 8.16%.
`COc1ccc(CCNC(=O)C2CCCN(S(=O)(=O)c3ccc(OC)cc3)C2)cc1` (stereo not given) showed an inhibition of -4.52%.
`N#Cc1ccc(OC[C@@H](O)CN2CCC(C(O)(c3ccccc3)c3ccccc3)CC2)c(F)c1` was tested, and the inhibition was -5.05%.
In the case of `O=S1(=O)c2ccc(Br)cc2OC[C@@H](Cc2ccccc2)N1Cc1cn(Cc2ccco2)nn1`, the inhibition is reported as -0.13%.
Work on `COC(=O)C[C@@H]1CC[C@@H]2[C@@H](COc3ccc(NC(=O)Nc4ccc(F)c(F)c4)cc3C(=O)N2C)O1` yielded an inhibition of -2.22%.
For `C=CCN1C(=O)[C@@H](CC(=O)N2CCN(C(=O)OCC)CC2)[C@]2(C(=O)OCC)CCCCC/C=C/12`, the inhibition was 2.29%.
For `CC(C)CNS(=O)(=O)CC1NCCc2ccccc21` (stereo not given), the inhibition was -2.16%.
In the case of `Cn1c(NN)nc2sc3c(c2c1=O)CCC3`, the inhibition is reported as 41.8% (active).
For `CC(=N\NC(=O)c1cc(Br)ccc1O)/C(=N/O)C(=O)Nc1ccccc1`, the inhibition was 9.77%.
`CCn1c(SCC(C)=O)nc2sc3c(c2c1=O)CCCC3` was tested, and the inhibition was 0.4%.
`Cc1ccc(/C=N/NC(=O)Cn2ccc(C(F)(F)F)n2)o1` gave an inhibition of 2.98%.
Work on `COC[C@@H]1CCCN1c1ccc2c(c1)O[C@H](C)CCN(C1CC1)S2(=O)=O` yielded an inhibition of -0.33%.
For `CCCn1c(O)c(CN2CCCC(C)C2)c(C)c(C#N)c1=O` (stereo not given), the inhibition was 43.7% (active).
`Cc1ccc(Nc2nc(-c3ccc(O)cc3O)cs2)nc1` was tested, and the inhibition was 20.7% (active).
Molecule `C=CS(=O)(=O)N(Cc1nnn(Cc2ccccc2)c1Br)[C@H](C(=O)OC)C(C)C` has an inhibition of 2.36%.
Work on `CCC(c1ccc(NC(=O)OC(C)(C)C)cc1)c1cc(OC)cc(OC)c1` (stereo not given) yielded an inhibition of -2.44%.
For `NNC(=O)c1oc2nc(-c3ccccc3)cc(-c3ccco3)c2c1N`, the inhibition was 19.6% (active).
Molecule `C/C(=N\NC(=O)CNc1cccc2ccccc12)c1ccc(Br)s1` has an inhibition of -5.3%.
`COc1ccc(/C=N/NC(=O)c2ccncc2)cc1CN1CCCc2ccccc21` was tested, and the inhibition was 18.8% (active).
With `COc1cc(C(=O)Nn2c(O)c(C3=c4ccccc4=NC3=O)sc2=S)ccc1O` the inhibition was 40.2% (active).
In the case of `CCOC(=O)c1nnn(-c2nonc2OC)c1-c1ccccc1`, the inhibition is reported as 1.88%.
`Cc1cccc(C2c3c(n(C)c(=O)n(C)c3=O)N=C3c4ccccc4C(=O)C32)c1` (stereo not given) was tested, and the inhibition was 17.7% (active).
`COC(=O)c1ccccc1SC1CC(=O)N(c2cccc(C)c2)C1=O` (stereo not given) was tested, and the inhibition was -0.8%.
With `Nc1ncnc2c1ncn2[C@@H]1O[C@H](C(=O)N[C@@H](CCc2ccccc2)C(=O)NCC(=O)N2CCOCC2)[C@@H](O)[C@H]1O` the inhibition was 2.34%.
`CCCC(=O)NC(=S)Nc1ccc(CN2CCOCC2)cc1` gave an inhibition of -1.23%.
Work on `O=C(O)/C(=C/c1cccnc1)NC(=O)c1ccccc1` yielded an inhibition of 5.04%.
Molecule `CC(C)(C)c1ccc(C(=O)Nc2cc(Cl)c(Br)cc2C(=O)O)cc1` has an inhibition of -77.3%.
Molecule `COc1ccc(/C=N/Nc2ncnc3sc4c(c23)CCCC4)cc1O` has an inhibition of -1.15%.
Work on `Oc1cc2c(cc1O)CN(C(=S)NCCc1ccc(Cl)cc1)CCC2` yielded an inhibition of 2.67%.
For `CC(=O)Nc1ccc(S(=O)(=O)N2CCN(C3CCCCCCC3)CC2)cc1`, the inhibition was 1.94%.
`CCOC(=O)[C@]12CCCC=C1N(CCCOC)C(=O)[C@@H]2CC(=O)N1CCOCC1` was tested, and the inhibition was -6.36%.
`CCOc1ccc(NC(=O)CSc2nc3ccccc3c(=O)n2Cc2cccs2)cc1` gave an inhibition of 0.33%.
Molecule `C[C@@H](NC(=O)c1ccccc1OCC(=O)Nc1ccc(I)cc1)C(=O)N(C)Cc1ccccc1` has an inhibition of -10.2%.
`Nc1[nH]c(/C=C2/CCCCC2n2[nH]c(=O)n(-c3ccccc3)c2=O)c(Cc2ccccc2)[n+]1Cc1ccccc1` (stereo not given) gave an inhibition of 10.8%.
`CC(C)(C)OC(=O)NCc1cc(F)ccc1/C=C/S(=O)(=O)NCCc1ccccc1` showed an inhibition of -1.86%.
`COC(=O)c1cc(S(=O)(=O)N2CCN(C(=O)C3CCCO3)CC2)cn1C` (stereo not given) was tested, and the inhibition was -4.53%.
`CC1(C)C/C(=C(/C#N)C(N)=O)CCO1` was tested, and the inhibition was 17.1% (active).
For `COc1ccc(CN(CCN2CCOCC2)C(=O)c2ccc(C)cc2)cc1OC`, the inhibition was -2.14%.
For `CC(=O)OC12CCCN(C1)/C(=C/c1ccncc1)C2` (stereo not given), the inhibition was 0.93%.
Work on `C=CCN1C(=O)[C@@H](CC(=O)N2CCN(C(=O)c3ccco3)CC2)[C@]2(C(=O)OC)CCCCC=C12` yielded an inhibition of 2.59%.
`O=S1(=O)c2c(NCc3ccco3)cccc2Oc2ccccc2CN1Cc1cn(Cc2cccc(C(F)(F)F)c2)nn1` was tested, and the inhibition was -2.9%.
`N#Cc1ccccc1OC[C@@H](O)CN1CCC(C(O)(c2ccccc2)c2ccccc2)CC1` was tested, and the inhibition was 3.53%.
In the case of `CC(=O)OCCN1CCCC12CCC(c1ccccc1)CC2` (stereo not given), the inhibition is reported as -7.94%.
`COc1ccc(C2C3=C(OC(C)=O)c4ccccc4C3=Nc3c2c(=O)n(C)c(=O)n3C)cc1` (stereo not given) was tested, and the inhibition was 1.68%.
Work on `O=C(Nc1nc2ccc(Cl)cc2s1)c1cc(-c2ccc(Cl)cc2)nc2ccccc12` yielded an inhibition of -3.74%.
`CCOC(=O)C1CCN(C(=O)C(C)(C)NC(=O)Nc2ccc(F)c(F)c2)CC1` was tested, and the inhibition was 0.69%.
`Cc1nc2ccc(C(=O)N3CCSCC3)cc2s1` was tested, and the inhibition was 80.7% (active).
With `C=CCN(Cc1ccc2c(c1)OCO2)C(C#CC1CC1)C(C)(C)C` (stereo not given) the inhibition was 4.36%.
Molecule `CCCCNC(=O)C[C@@H]1C(=O)N(CCc2ccc(Cl)cc2)C2=CCCC[C@]21C(=O)OCC` has an inhibition of -0.15%.
`O=C(c1c[nH]c2ccccc12)N1CCC(Oc2cccnc2)CC1` showed an inhibition of 7.61%.
`O=C(NC1CCN(Cc2ccccc2)CC1)c1cc(Br)c(Br)[nH]1` showed an inhibition of -7.58%.
`COCCNC(=O)c1cc2c(Br)ccc(Br)c2nc1N` showed an inhibition of -3.42%.
Molecule `COc1ccc(Cn2cc(CN3[C@@H](CC(C)C)COc4cc(Br)ccc4S3(=O)=O)nn2)cc1` has an inhibition of 0.93%.
In the case of `CN(C)c1ccc(N/C=C/C(=O)C(F)(F)F)cc1`, the inhibition is reported as 17.9% (active).
`Cc1ccc(/C=N/NC(=S)NC2CCCCC2)o1` gave an inhibition of 8.46%.
Molecule `CN(Cc1ccc(CNC[C@H]2O[C@@H](n3cnc4c(N)ncnc43)[C@H](O)[C@@H]2O)o1)S(C)(=O)=O` has an inhibition of -0.06%.
`Cc1c[nH]c2cccc(-c3ccc(Cl)cc3)c12` gave an inhibition of 4.94%.
`CCOC(=O)c1cc2cc(-c3c(C(=O)OCC)oc4cc(O)cc(O)c4c3=O)ccc2o1` showed an inhibition of 17.1%.
`CC(=O)Nc1nc2ncccn2c1-c1ccc(C(F)(F)F)cc1` showed an inhibition of 4.66%.
In the case of `CCCCCCCCNS(=O)(=O)/C=C/c1cc(C)ccc1CNC(=O)OC(C)(C)C`, the inhibition is reported as -1.33%.
With `Cc1c(CN2CCCCC2)c(O)n(CCO)c(=O)c1C#N` the inhibition was -5.55%.
With `Cc1ccc(N2C(=O)C3N=NN(CC(=O)N4N=C(c5cccc6ccccc56)CC4c4ccccc4)C3C2=O)cc1` (stereo not given) the inhibition was -11.7%.
With `Nc1ncnc2c1ncn2[C@@H]1O[C@H](C(=O)NCC(F)(F)F)[C@@H](O)[C@H]1O` the inhibition was 51.2% (active).
`CN1[C@H](Cc2ccccc2)COc2cccc(N3CCSCC3)c2S1(=O)=O` showed an inhibition of -5.79%.
With `CC(NS(=O)(=O)c1ccc(Cl)cc1)C(=O)Nc1ccc2c(c1)OCCO2` (stereo not given) the inhibition was 17.1% (active).
For `Cc1nn(-c2ccccc2)c(C)c1NC(=O)COC(=O)c1cc(Cl)ccc1O`, the inhibition was -4.36%.
With `O=C(CSc1ccc(-c2ccc(F)cc2)nn1)Nc1ccc2c(c1)OCCO2` the inhibition was 9.37%.
For `CCn1c2ccccc2c2cc(NC(=O)CSc3nnc(-c4ccccc4)n3-c3ccc(C)cc3)ccc21`, the inhibition was 4.72%.
In the case of `CC(=O)Nc1ccc(S(=O)(=O)N2CCCC2C(=O)O)cc1` (stereo not given), the inhibition is reported as -4.8%.
In the case of `COc1cccc(N(C)C(=O)[C@@H](C)[C@@H](O)c2ccc3ccccc3c2)c1`, the inhibition is reported as -4%.
`CC(=O)Nc1cnc(-c2ccc(O)cc2C)cn1` gave an inhibition of 1.05%.
Molecule `O=C(NCC1COc2ccccc2O1)c1ccc(NC(=O)c2cc(F)ccc2F)cc1` (stereo not given) has an inhibition of -1.61%.
For `CC(=O)Nc1ccc(Nc2cc(C)nc(Nc3ccc(NC(C)=O)cc3)n2)cc1`, the inhibition was 19.1% (active).
Work on `O=C1CCCC(O)=C1N=Nc1ccc2ncsc2c1` yielded an inhibition of 4.95%.
With `CCN(CC)S(=O)(=O)c1cc(C(=O)Nc2cc(S(=O)(=O)N3CCOCC3)ccc2N2CCCC2)ccc1F` the inhibition was 1.03%.
`CCOC(=O)c1ccc(NNC(C)=O)c([N+](=O)[O-])c1` showed an inhibition of 3.08%.
For `Cc1ccc(-c2nnc(SCC(=O)Nc3ccc(Oc4ccccc4)cc3)n2Cc2ccco2)cc1`, the inhibition was -0.26%.
With `CCC(CO)Nc1cccc2c1S(=O)(=O)N(Cc1cn(Cc3ccccc3C(F)(F)F)nn1)Cc1ccccc1O2` (stereo not given) the inhibition was 7.92%.
`CC(=O)Nc1ccc(NC(=O)C(NS(=O)(=O)c2ccc3c(c2)OCCO3)C(C)C)cc1` (stereo not given) was tested, and the inhibition was -4.61%.
For `CCn1c(SC)nc(O)c(C(c2ccc(OC)c(O)c2)c2c(O)nc(SC)n(CC)c2=O)c1=O`, the inhibition was 26.7% (active).
`CC(C)c1cc(N=O)cc(C(C)C)c1O` was tested, and the inhibition was 25.2% (active).
With `CC(=O)NC(c1cccs1)c1cc(Br)c2cccnc2c1O` (stereo not given) the inhibition was 20.8% (active).
`COc1ccccc1CCC(=O)NNC(=O)c1ccncc1` gave an inhibition of -7.13%.
With `CN(C)CC(=O)N[C@@H]1C[C@@H]2O[C@H](CO)CC[C@@H]2O[C@@H]1CCc1ccc(C#Cc2ccccc2)cc1` the inhibition was 5.34%.
